Only some compounds are listed: those with a hit (about 3.8% of all), similar ones and a draw of the others.
Yeast superoxide – lowers age-related superoxide in aged yeast cells; superoxide response (% of plate mean), % at 10 µM; S. cerevisiae aged cells, superoxide DHE fluorescence; active compounds read low; AID 2690; hit rate 0.18% among 330,000;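 active means superoxide response under a set limit, about three screen SD below normal, cut at about 65% in these data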;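 further: yeast aged for seven days with compound at 30 °C before DHE staining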
Mot1-301 SUMO – inhibitors of SUMOylation pathway: yeast Mot1-301 growth rescue; hit rate 1% among 320,000; S. cerevisiae Mot1-301 growth rescue, ATP luminescence, 38.5C; percent above DMSO median, 100 means doubled; growth rescue, % at 18.8 µM;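 active means every valid replicate shows activation above 250% relative to neutral control wells; inactive means the rest, any valid replicate at or below 250%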
MPTP block – blocks calcium-induced mitochondrial swelling; isolated mouse mitochondria, Ca2+ swelling absorbance, 30 min; inhibition, % at 10 µM; hit rate 1.4% among 360,000; AID 602449;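 active means inhibition of 50% or more, scaled per plate between neutral and stimulator controls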
aDG glyco up – alpha-DG glycosylation activation | Pro5-aDG cells, alpha-DG glycosylation AlphaScreen (IIH6); 0% Pro5, 100% B10-LARGE cell signal | activation, % at 10 µM | hit rate 0.22% among 360,000 | AID 624168;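 active means activation of at least 8% versus controls, or a plate z-score of at least 8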;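 further: Pro5 are CHO cells carrying HIG-tagged alpha-DG that lacks glycosylation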
FAS TE block – blocks the thioesterase domain of human fatty acid synthase; P49327; recombinant FAS-TE, OMFH fluorogenic substrate, fluorescence endpoint; inhibition, % at 15 µM; hit rate 0.67% among 360,000;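 active means compounds whose normalised, plate-corrected inhibition of enzyme fluorescence in the single-dose primary screen is 50% or more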
H9c2 protect – protects H9c2 cardiomyocytes from peroxide injury; H2O2 injury protection, ATPLite, 2 h; protection from H2O2 cell death, % at 20 µM; hit rate 0.63% among 360,000;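 active means compounds giving at least 50% protection of heart cells from peroxide-induced death in the single-dose screen, raw or plate-pattern-corrected value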
MPTP counter – Rhodamine 123 counter-screen of mitochondrial pore hits; hit rate 78% among 5,000; isolated mitochondria, membrane potential, Rhodamine 123 fluorescence; inhibition, % at 10 µM; shares compounds with MPTP block; in the data active means inhibition above about 22%
A number is an active result; 0 = inactive; - = no result shown.

SMILES | Yeast superoxide | Mot1-301 SUMO | MPTP block | aDG glyco up | FAS TE block | H9c2 protect | MPTP counter
CCN(C(=S)NC(=O)c1ccco1)c1cccc2ccccc12 | 0 | 0 | 0 | 0 | 0 | 0 | -
Cc1nc2ccc(NS(=O)(=O)c3cccc([N+](=O)[O-])c3)cc2s1 | 0 | 0 | 55 | 0 | 0 | 0 | 72
Cn1ncc2c(N3CCN(c4ccc(Cl)c(Cl)c4)CC3)ncnc21 | 0 | - | 88 | 0 | 0 | 0 | 99
CNC(=S)Nc1ccc(N2CCN(c3ccc(C(F)(F)F)cn3)CC2)nc1 | 0 | 0 | 0 | 0 | 0 | 0 | -
O=S(=O)(NCC(Nc1ccc(Cl)cc1)c1ccccc1)c1ccccc1 (stereo not given) | 0 | 0 | 75 | 0 | 0 | 0 | 87
O=C(Nc1cccc(S(=O)(=O)N2CCCCCC2)c1)c1cc(=O)c2ccccc2o1 | 0 | 0 | 51.6 | 0 | 0 | 0 | 64.5
O=C(Nc1cc(Oc2ccccc2)cc([N+](=O)[O-])c1)C12CC3CC(C1)CC(n1cnc(Cl)n1)(C3)C2 | 0 | 0 | 81.9 | 0 | 0 | 0 | 59.0
CC1(c2ccc([N+](=O)[O-])cc2)NC(=O)N(CC(=O)Nc2cccnc2Cl)C1=O (stereo not given) | 0 | 0 | 0 | 0 | 0 | 0 | -
O=C(/C=C/c1ccco1)NC(=S)Nc1ccccc1 | 0 | 0 | 0 | 0 | 0 | 0 | -
OC1CCCN(c2c3c(nc4cc(-c5cccc(F)c5)nn24)CCCC3)C1 (stereo not given) | 0 | 0 | 0 | 0 | 0 | 0 | -
COc1ccc(C(=O)NNC(=S)NC(=O)c2cccc([N+](=O)[O-])c2)cc1 | 0 | 0 | 0 | 0 | 0 | 0 | -
C[C@H](CO)N1C[C@H](C)[C@@H](CN(C)Cc2ccncc2)Oc2c(cccc2N(C)C)C1=O | 0 | 0 | 0 | 0 | 0 | 0 | -
Cc1ccc(NC(=S)Nc2ccc(Cl)c(Cl)c2)c(OC(F)F)c1 | 0 | 0 | 100.3 | 0 | 0 | 0 | 90.5
O[C@@H]1CN(Cc2ccc(-n3cccn3)cc2)CC[C@H]1N1CCN(c2ccccc2F)CC1 | 0 | 0 | 69.0 | 0 | 0 | 0 | 59.0
O=C(NNc1cccc(Cl)n1)Nc1cccc(C(F)(F)F)c1 | 0 | 0 | 70 | 0 | 0 | 0 | 72
CCc1ccc(OCC(=O)Nc2ccncc2)cc1 | 0 | 0 | 63.0 | 0 | 0 | 0 | 58.2
Cc1ccc(CNC(=O)c2cc(-c3cc(C)cc(C)c3O)n[nH]2)cc1 | 0 | 0 | 88.0 | 0 | 0 | 0 | 72.8
C[C@@H]1CN([C@H](C)CO)C(=O)c2cccc(NC(=O)Nc3ccc(F)cc3)c2O[C@H]1CN(C)C(=O)Nc1ccc(C(F)(F)F)cc1 | 0 | 0 | 0 | 0 | 0 | 0 | -
O=C(NCCN1CCc2ccccc2C1)Nc1ccc([N+](=O)[O-])cc1 | 0 | 0 | 93.8 | 0 | 0 | 0 | 83.6
Cc1ccc2c(c1)c1c(n2CC(O)CN2CCOCC2)CCCC1 (stereo not given) | 0 | 0 | - | - | - | - | -
Cc1ccc(N(Cc2ccccc2)C(=O)Cc2ccc(S(=O)(=O)N3CCOCC3)s2)cc1 | - | - | 0 | 0 | 0 | 0 | -
CCc1sc(C(=O)Nc2nc(-c3ccccn3)cs2)cc1C | 0 | 0 | 68 | 0 | 0 | 51 | 0
O=C1/C(=C\c2ccccn2)SC(=S)N1c1ccc(S(=O)(=O)Nc2nccs2)cc1 | 0 | 0 | 70.5 | 0 | 0 | 0 | 47.9
CN(C(=O)CSc1nc(O)cc(=O)n1C1CCCC1)c1ccccc1 | 0 | 0 | 0 | 0 | 0 | 0 | -
Cc1cccc(C(=O)CC(=O)c2cc(Cl)ccc2O)c1 | 0 | 0 | 0 | 0 | 0 | 0 | -
SMILES | Yeast superoxide | Mot1-301 SUMO | MPTP block | aDG glyco up | FAS TE block | H9c2 protect | MPTP counter
CSc1nsc(SCC(=O)Nc2cccc(NC(C)=O)c2)n1 | 0 | 0 | 0 | 0 | 0 | 0 | -
CN(Cc1cccnc1)C(=O)c1cc(COc2ccc3c(c2)CCCC3)on1 | 0 | 0 | 67.2 | 0 | 0 | 0 | 85.2
O=C(O)C[C@H]1c2cc(C(F)(F)F)ccc2S(=O)(=O)N1C1CCCCC1 | 0 | 0 | 0 | 0 | 0 | 0 | -
CC(=O)c1ccc(NC(=S)NC(C)CCc2ccccc2)cc1 (stereo not given) | 0 | 0 | 88.9 | 0 | 0 | 0 | 92.8
COc1ccccc1NS(=O)(=O)c1cc(NC(=O)c2cc(F)c(F)c(F)c2F)ccc1N1CCOCC1 | 0 | 0 | 0 | 0 | 0 | 0 | -
O=S(=O)(NCc1ccccc1)c1ccc(Cl)cc1 | 0 | 0 | 0 | 0 | 0 | 0 | -
CC(C)CCNC(=S)Nc1ccc([N+](=O)[O-])cc1 | 0 | 0 | 97.5 | 0 | 0 | 0 | 85.4
COCCCNCCCOc1ccc(C)cc1Br | 0 | 0 | 0 | 0 | 0 | 0 | -
CCCOc1ccc(N2C(=O)CC(SC(=NCC)NCC)C2=O)cc1 (stereo not given) | 0 | 0 | 0 | 0 | 0 | 0 | -
Cc1ccc(S(=O)(=O)Nc2ccc3nc(N)sc3c2)cc1 | 0 | 0 | 85 | 0 | 0 | 0 | 38
CCOC(=O)c1cc(=O)c2c([N+](=O)[O-])ccc(OC)c2o1 | 0 | 0 | 0 | 0 | 0 | 0 | -
CCOC(=O)c1c(NC(=O)CSc2nnc(C)c(=O)[nH]2)sc(C)c1-c1ccc(C)cc1 | 0 | 0 | 70.0 | 0 | 0 | 0 | 61.7
CCc1ccc(-c2csc(-c3c[nH]c4ccccc34)n2)cc1 | 0 | 0 | 0 | 0 | 0 | 0 | -
CN(Cc1ccc(F)cc1)S(=O)(=O)c1nnc(NC(=O)c2ccccc2)s1 | 0 | 0 | 50.9 | 0 | 0 | 0 | 85.7
COc1cc(/C(O)=C(\C#N)c2nc3ccccc3[nH]2)cc(OC)c1OC | 0 | 0 | 0 | 0 | 0 | 0 | -
Cc1nc2c(-c3ccc(Cl)cc3)c(C)[nH]n2c(=O)c1Cc1ccccc1 | 0 | 0 | 68.9 | 12.1 | 0 | 0 | 91.0
Cc1c(NS(=O)(=O)c2cccc(C(=O)NC(C)c3ccccc3)c2)c(=O)n(-c2ccccc2)n1C (stereo not given) | - | - | 0 | 0 | 0 | 0 | -
CCCC(=O)Nc1ccc(C=C(C(C)=O)C(C)=O)cc1 | 0 | 0 | 0 | 0 | 0 | 0 | -
O=C(NCc1ccccc1F)Nc1ccc([N+](=O)[O-])cc1 | 0 | 0 | 94.5 | 0 | 0 | 0 | 89.1
O=C1OC(c2ccccc2)(c2cc(Br)ccc2O)c2ccccc21 (stereo not given) | - | - | 75.7 | 0 | 0 | 0 | 97.0
Cc1c(-c2ccccc2)c(-c2ccc(OCCN(C)C)cc2)n2ccccc12 | - | - | 0 | 0 | 0 | 0 | -
CC(C)N1C(=O)S/C(=C/c2ccc(Sc3nc4ccccc4[nH]3)o2)C1=O | 0 | 0 | 100 | 0 | 0 | 0 | 88
Cc1nc2ccc(NS(=O)(=O)c3ccc(Br)cc3)cc2s1 | 0 | 0 | 81 | 0 | 0 | 0 | 99
COc1ccc(/C(C)=N/Nc2ncc(Cl)cc2Cl)c(O)c1 | 0 | 0 | 73 | 0 | 0 | 0 | 73
Cc1noc(-c2ccccc2)c1NC(=O)Nc1ccc(Cl)cc1 | 0 | 0 | 84.0 | 0 | 0 | 0 | 97.2
Cc1ccc2nc(/C(C#N)=C\c3ccc(N4CCCCC4)c([N+](=O)[O-])c3)[nH]c2c1 | 0 | 0 | 55.7 | 0 | 0 | 0 | 63.5

Screens (PubChem)
